Bioassay records deposited in PubChem BioAssay by National Center for Advancing Translational Sciences (NCATS).
Compounds with a hit are over-represented: about 14% of the library has one in this group of screens.
Pf growth 96h: P. falciparum growth inhibition at 96 hours. P. falciparum luciferase reporter growth, 96 h. Potency, µM (top dose mostly 28.7 µM), hits mostly inhibitors. 6.9% of 320,000 active. AID 504834
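Readout is luminescence from an integrated firefly luciferase in P. falciparum. Red cells, 2% hematocrit and 0.05% parasitemia final, were cultured with compound through two parasite generations (96 hours) at 37 C, 5% CO2.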
Lassa entry inh: inhibitors of Lassa virus binding or cell entry; Lassa virus pseudotype entry inhibition, cell reporter; Potency, µM (titrated, usually from 37.9 µM), hits mostly inhibitors; 1.2% of 300,000 active; calls by dose curve; tested in HEK293 cells; further: nearly all actives have a fitted effect of over 50% in size
Marburg entry inh: Marburg virus entry inhibition | AID 540276 | Marburg virus pseudotyped entry inhibition, cell reporter | Potency, µM (top dose mostly 37.8 µM), usual class: inhibitors | 1.8% of 300,000 active; calls by dose curve; tested in HEK293 cells
Pf growth 48h: inhibits P. falciparum growth in the first generation, 48 h; P. falciparum luciferase growth in erythrocytes, 48 h; Potency, µM (doses to about 28.7 µM), actives largely listed as inhibitors; 5.9% of 310,000 active
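Read-out is firefly luciferase luminescence from an integrated reporter in P. falciparum, so falling signal marks reduced parasite growth. Infected erythrocytes were at 2% hematocrit and 0.1% parasitemia (final) in Albumax-supplemented RPMI 1640.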
HCMV inh: human cytomegalovirus inhibition; HFF cells, HCMV-luciferase reporter, 72 h; active compounds read low; activity change, negative = inhibition, % at 57.5 µM; 4.5% of 410,000 active; in the data active means activity change below about -60%; inconclusive means no clear call, values can overlap the other calls; inactive means above about -39%
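Two compound doses tested in HFFs infected with HCMV-luciferase, MOI 1 PFU/cell, 72 h at 37C. Lysate luminescence read with OneGlo; data normalized against buffer-only and 10uM Salinomycin inhibitor controls.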
HCV inh: inhibitors of hepatitis C virus infection | AID 651820 | 3.4% of 340,000 active | Potency, µM (top dose mostly 41.8 µM), hits mostly inhibitors | Huh7.5.1 HCVcc-Cre infection, luciferase reporter, 44 h
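Cells (1,000/well) were plated 4 h before compound, then infected with HCVcc-Cre virus (~0.5 moi). After 44 h further culture, infection was read as luciferase luminescence following a 15 min substrate incubation at room temperature.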
A number is an active result; i = inactive; ? = inconclusive; nt = no result given; [ ] = remark or other dose. Unless noted, the call rests on the fitted dose curve; in most records, active means well fitted inhibition curve with a large enough effect; inconclusive means small, poorly fitted or top-dose-only effect, or another doubt; inactive means no such curve, though single readings can be large or run the other way.

SMILES	Pf growth 96h	Lassa entry inh	Marburg entry inh	Pf growth 48h	HCMV inh	HCV inh
CCCCn1c(CNC(=O)c2cccs2)nc2ccccc21	2.1µM	nt	nt	5.2µM	i	i
COC(=O)CCC(=O)OC1(C)C(=O)C2=CN(CC3CC3)C(c3ccc(OC)cc3)=CC2=C(Br)C1=O (stereo not drawn)	?	nt	nt	13.1µM	nt	i
COc1cc(OC)cc(C(=O)Nc2nc3ccc(S(C)(=O)=O)cc3s2)c1	i	i	?	i	i	i
COc1ccccc1NC(=O)c1sc2ncn(Cc3cccc(C)c3)c(=O)c2c1C	i	i	?	i	-102	i
C=CCn1c(SCC(=O)NCCO)nc2sc(C)c(C)c2c1=O	i	i	i	i	i	i
CCOc1ccc(N(C(=O)Cn2nnc3ccccc32)C(C(=O)NC(C)(C)CC)c2cccn2C)cc1 (stereo not drawn)	i	i	i	13.1µM	i	i
Cc1nn(Cc2ccc(Cl)cc2)c(C)c1NC(=O)CSc1nc2c(c(C(F)(F)F)n1)CCc1ccccc1-2	4.7µM	i	12µM	?	i	nt
Cc1[nH]c2ccccc2c1/C=C/c1nc2ccccc2c(=O)n1-c1ccc([N+](=O)[O-])cc1	?	i	i	?	i	?
C[C@H]1CN([C@@H](C)CO)C(=O)c2cc(-c3ccccc3F)cnc2O[C@@H]1CN(C)C(=O)NC1CCCCC1	nt	nt	nt	nt	i	nt
COc1ccc(CC(=O)NCc2ccc3c(c2)CCN3C(=O)c2cccc(C)c2)cc1	nt	?	nt	nt	i	nt
Clc1ccc(CN2CCCCCCC2)cc1	i	i	?	i	?	i
COc1ccc(COC[B-](F)(F)F)cc1	nt	nt	nt	nt	i	nt
c1ccc(OCCN2CCN(Cc3nc(-c4ccc5c(c4)OCO5)no3)CC2)cc1	15µM	nt	nt	i	i	?
CCC1=C(OC(=O)N(CC)CC)N2C(=O)OC(=NCCc3c[nH]c4ccccc34)[C@]2(C)[C@H]2C1=CC[C@H]1C(=O)N(CC(=O)OC)C(=O)[C@H]12	15µM	nt	nt	9.3µM	?	i
CCN(CC)S(=O)(=O)c1ccc(N2CCOCC2)c(NS(=O)(=O)c2ccc(Cl)s2)c1	nt	nt	nt	nt	i	nt
OC1OC[C@@H](O)[C@H](O)[C@@H]1O (stereo partly drawn)	i	nt	nt	i	nt	nt
CC(C)C[C@H](NC(=O)c1[nH]cnc1C(=O)N[C@@H](C)C(=O)OC(C)(C)C)C(=O)OC(C)(C)C	9.28µM	nt	i	7.38µM	?	i
Cc1nn(C2CCS(=O)(=O)C2)c(C)c1CN(C)C(=O)c1ccccc1 (stereo not drawn)	i	nt	nt	i	i	i
O=[N+]([O-])c1ccc(Cl)cc1Sc1nc2ccccc2o1	i	i	i	8.28µM	i	?
CCN(CC)CCC(c1ccc(N(C)C)cc1)c1c(OC)cc(OC)c2c(-c3ccccc3)cc(=O)oc12 (stereo not drawn)	3.7µM	nt	nt	8.3µM	i	i
COc1ccc(-c2coc3ncnc(N)c23)cc1	nt	i	nt	nt	nt	nt
CCOC(=O)C1=NNC(C(=O)c2ccc(C)cc2)C1c1ccc(C)cc1 (stereo not drawn)	i	?	?	10µM	i	i
COc1cc(/C=C/C(=O)OCC(=O)N2CCCc3ccccc32)ccc1O	nt	i	1.3µM	nt	i	i
CC[n+]1c(/C=C/Nc2ccccc2)oc2ccccc21	?	?	?	?	?	i
COc1cc(OC)c2c(-c3ccccc3)cc(=O)oc2c1C(CC(=O)N1CCN(c2ccccc2)CC1)c1ccc(N(C)C)cc1 (stereo not drawn)	?	nt	nt	?	i	?
SMILES	Pf growth 96h	Lassa entry inh	Marburg entry inh	Pf growth 48h	HCMV inh	HCV inh
CCc1ccccc1NC(=O)C1CCN(C(=O)N2CC(C)Oc3ccc(Cl)cc32)CC1 (stereo not drawn)	nt	?	nt	nt	i	nt
CN(C)c1ccc(S(=O)(=O)N2CCCCC2)cc1NC(=O)CCNC(=O)c1ccco1	?	nt	nt	11.7µM	i	i
COc1ccc(CNC(=O)c2ccc(Cn3nc(C)c([N+](=O)[O-])c3C)o2)cc1	i	i	?	?	i	?
Cc1cccc(OCC(=O)Nc2nnc(-c3ccco3)s2)c1	5.2µM	i	?	i	i	i
N=c1c(C(=O)NC2CCCCC2)cc2c(=O)n3ccccc3nc2n1Cc1ccco1	i	i	?	3.7µM	i	?
Cc1nn(Cc2ccccc2Cl)c(C)c1NC(=O)c1cc(C(C)C)on1	nt	?	?	nt	i	nt
C1CCCN(C2CCNCC2)CC1	?	?	?	i	i	i
Cc1cc(NC(=O)c2ccccc2F)n(-c2nc3ccccc3[nH]2)n1	i[5.75 µM]	i	i	i	i	?
Cc1cnc(C)c(N2CCN(Cc3nc(-c4cccc(F)c4F)oc3C)CC2)n1	?	i	i	?	?	?
O=C(O)CN(c1ccc2c(c1)OCCO2)S(=O)(=O)c1ccccc1	nt	i	i	i	-69	i
Nc1ccc(N2CCCCC2)c2nonc12	i	nt	nt	?	-67	i
COc1ccccc1NC(=O)c1sc2ncn(Cc3ccc(C)cc3)c(=O)c2c1C	?	i	i	?	?	i
OCCC1CN(Cc2cccn2-c2ncccn2)CCN1Cc1ccccc1 (stereo not drawn)	13µM	i	i	i	i	i
Cc1cc(C)n(-c2nc(SCC(=O)NCC3CCCO3)c3c4c(sc3n2)CCCC4)n1 (stereo not drawn)	4.1µM	nt	i	12µM	nt	nt
CCOC(=O)N1CCC2CC1c1cc(-c3cccc(OC)c3)ccc12 (stereo not drawn)	nt	nt	nt	nt	i	i
CCOC(=O)c1ccc(NC(=O)COc2ccc(CNCCO)cc2OCC)cc1	?	nt	10µM	?	i	8.9µM
Cc1cccc(-n2ncc3c2CCCC3NC(=O)c2ccncc2)c1C (stereo not drawn)	nt	nt	nt	nt	-79	nt
Cc1c(CCC(=O)NCCCn2ccnc2)c(=O)oc2cc3occ(C(C)(C)C)c3cc12	?	?	i	?	?	?
CCC[C@H]1[C@@H](NC(=O)Nc2cccc(C(F)(F)F)c2)CC[C@@]23CCCN2C(=O)CCC[C@@H]13	nt	nt	nt	nt	i	nt
CCOc1ccc(N(CC(=O)N2CCCC2)S(=O)(=O)c2ccc(F)cc2)cc1	i	i	i	i	i	i
O=C(NCc1cccc(Cl)c1)C1CCC(=O)N(CC2CCCCC2)C1 (stereo not drawn)	14.7µM	i	i	i	i	i
COc1ccc(-c2csc3nc(C)nc(N4CCCCC4)c23)cc1OC	4.7µM	?	?	?	i	?
COC(=O)c1cc(NC(=O)c2cc3c(-c4ccccc4F)nn(C)c3s2)cc(C(=O)OC)c1	nt	i	i	nt	i	nt
Cn1c(-c2cccs2)[n+](C)c2ccccc21	i	i	?	1µM	i	11µM
CC(CC(=O)NCc1ccco1)S(=O)(=O)c1ccc2c(c1)CCN2C(=O)C1CC1 (stereo not drawn)	8.28µM	nt	nt	i	i	i
CCOc1ccc(CCNC(=O)Cn2c(=O)c3cccn3c3ccc(F)cc32)cc1OCC	nt	i	nt	nt	i	nt
COc1cccc(Cc2nc3ccccc3nc2SCC(=O)Nc2ccccc2F)c1	nt	i	nt	nt	i	nt
Nc1nc(CSc2n[nH]c(-c3ccccc3)n2)nc(Nc2ccccc2)n1	?	?	?	i	i	3.2µM
